Results taken from PubChem BioAssay (NCATS).
Inconclusive results are not listed. Activity calls are given as the source filed them. The call rests on the fitted dose curve; in most records, active means well fitted curve in either direction with a large enough effect (not every such curve was filed as active); inconclusive means small, poorly fitted or top-dose-only effect, or another doubt; inactive means flat fitted curve, though single readings scatter.

molecular target: Mitogen-activated protein kinase 10 (Mus musculus) (UniProt Q61831); experiment: JNK3 AlphaScreen Assay (AID 530); conditions: JNK3 lysate, c-Jun phosphorylation; series mostly up to 57.1 µM; activity change, negative = inhibition: at the top concentration;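 further: kinase came from lysate of stimulated human HepG2 cells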
Description: NIH Chemical Genomics Center [NCGC]
NIH Molecular Libraries Screening Centers Network [MLSCN]
The c-jun N-terminal kinase (JNK) family are serine/threonine protein kinases that phosphorylate c-jun, a component of the transcription factor […] (AP-1). JNK kinases are members of the mitogen-activated protein kinase family including the extracellular regulated kinases and p38 kinases. Three JNK genes (JNK 1, 2, and 3) have been identified in humans so far. JNK1 and JNK2 have a broad distribution and JNK3 is primarily found in neuronal tissues and cardiac myocytes.
JNK3 has been under consideration as a target for the treatment of neurodegenerative disorders. […] JNK pathway is also involved in pathological process in a mouse model of Parkinson's disease (Xia et al., 2001).
Given these potential tissue distributions and links to neuroprotection, JNK3 inhibitors should provide useful investigational tools to study the role of this kinase in several diseases including, arthritis, stroke, myocardial infarction, ischemic injury and Parkinson's disease.
A homogeneous AlphaScreen is developed to measure the activity of JNK3. AlphaScreen is a two bead-based proximity-dependent chemical energy transfer luminescent assay platform. The phosphorylation of a biotinylated c-jun substrate by JNK3 can be detected with an antibody raised against phosphorylated c-jun. This process brings streptavidin donor beads and Protein-A acceptor beads to within a proximity range of <200 nm, and subsequently lead a chemical luminescent reaction upon exciting donor beads with 680 nm laser excitation light. Inhibition of JNK3 activity by small molecules and subsequent decrease in the antibody binding to biotinylated c-jun could attenuate or abolish this chemical luminescent reaction.
Yang DD, Kuan CY, Whitmarsh AJ, Rincon M, Zheng TS, Davis RJ, Rakic P and Flavell RA (1997) Absence of excitotoxicity-induced apoptosis in the hippocampus of mice lacking the Jnk3 gene. Nature 389:865-870. [PMID: 9349820]
Herdegen T, Claret FX, Kallunki T, Martin-Villalba A, Winter C, Hunter T, and Karin M (1998) Lasting N-terminal phosphorylation of c-Jun and activation of c-Jun N-terminal kinases after neuronal injury. J.Neurosci. 18:5124-5135. [PMID: 9651196]
Xia XG, Harding T, Weller M, Bieneman A, Uney JB and Schulz JB (2001) Gene transfer of the JNK interacting protein-1 protects dopaminergic neurons in the MPTP model of Parkinson's disease. Proc.Natl.Acad.Sci.U.S.A. 98:10433-10438.
NCGC Assay Protocol Summary:
GST-cJun (1-79) (Stratagene, La Jolla CA, #205145) was biotnylated by PerkinElmer (PerkinElmer-BioSignalInc. Montreal, Canada) and was detectable by the streptavidin Donor beads. Anti-(phospho)cJun (Ser73) antibody was from UpState (Charlottesvilles, VA, #06-659). JNK3-containing lysates were generated from HepG2 cells and pre-activated by interleukin1-beta and tumor necrosis factor alpha. All reagents were stored at -20 C before using. Phosphorylated biotinylated-GST-cJun was recognized by Anti-(phospho)cJun (Ser73) antibody and this process brings acceptor and donor beads together. Therefore JNK3 phosphorylation of cJun can be measured by Alpha reading by EnVision (PerkinElmer, Boston, MA).
The composition of kinase buffer was (in mM) 20 tris- HCl (pH 7.6) 10 MgCl2, 1 DTT, and 0.1 Na3VO4 and 0.01% Tween-20. Beads were diluted in detection buffer containing (in mM) 20 tris-HCl (pH 7.7), 20 NaCl and 80 EDTA and 0.3% BSA. The assay was performed at room temperature. All compounds were screened as titrations from 0.6 nM to 46 uM final concentration. The assay was performed in 1536-well format (white solid bottom and untreated) as follows:
Sequence,Parameter,Value,Description
1,Reagent,3 uL,Biotin-GST-cJun, Anti-(phospho)cJun and pre-activated JNK3-containing lysates
2,Compound,23 nL,Final concentration was 0.6nM to 46uM
3,Time,15 minutes,Room Temperature
4,Reagent,1 uL,ATP final concentration 10uM
6,Reagent,0.5 uL,2ng/well bead mixture
[…]
On the % scale 0 is the no-effect control and ±100 the full control effect.

Activity change, negative = inhibition, inactive:
COC(=O)c1ccc(C(NC(=O)OCc2ccccc2)/C(C)=C/[C@@H](C)C(=O)NCc2cc(C)on2)cc1 (stereo not given in full) -0.538%, CC(=O)N1C2(C=CC1(C)C(=O)NCCN1CCOCC1)CCCCC2 (stereo not given) 2.62%, CCCCCCN(C(=O)CCCCCN1C(=O)NC(c2ccc([N+](=O)[O-])cc2)C(C(=O)OCc2ccccc2)=C1C)C(C(=O)NCCCC)c1ccc(OCC(=O)OC)c(C(=O)OC)c1 (stereo not given) -8.29%, CCC[C@@H]1C[C@@]1(CCC)C(NP(=O)(c1ccccc1)c1ccccc1)c1ccc(Cl)cc1 (stereo not given in full) -1.23%, CC(=O)N1[C@H](C)C=C[C@]1(Cc1ccccc1)C(=O)NCCc1c[nH]c2ccccc12 -23.6%, COC(=O)[C@@]1(Cc2ccccc2)[C@@H]2[C@@H](CC(=O)[C@H]2CC(=O)C(=O)N(C)C)CN1C(=O)c1ccccc1 -5.68%, COC(=O)c1ccc(C(NC(=O)OCc2ccccc2)/C(=C/[C@@H](C)C(=O)NCc2ccc(-c3ccccc3)cc2)c2cccnc2)cc1 (stereo not given in full) -13.5%, COC(=O)c1ccc(C(NC(=O)OCc2ccccc2)/C(C)=C/[C@@H](C)C(=O)N(C)Cc2cccnc2)cc1 (stereo not given in full) 25.2%, CC1(C(=O)NCCc2c[nH]c3ccccc23)C=CCN1C(=O)c1ccccc1 (stereo not given) -2.09%, CCC[C@@H]1C[C@@]1(CCC)[C@@H](NP(=O)(c1ccccc1)c1ccccc1)c1ccc(C(=O)OC)cc1 -1.59%, COCCn1c(C(=O)N2CCCC2)cc2c1C[C@H]1CN(C(=O)c3ccccc3)[C@@](Cc3ccc(OC)cc3)(C(=O)OC)[C@@H]21 -14.6%, COC(=O)[C@@]1(Cc2ccc(OC)cc2)[C@H]2c3cc(C(=O)N4CCCC4)n(Cc4ccsc4Br)c3C[C@H]2CN1C(=O)c1ccccc1 -29.2%, CNC(=O)[C@H](C)/C=C(\c1cccnc1)C(NC(=O)OCc1ccccc1)c1ccc(C(=O)OC)cc1 (stereo not given in full) -4.17%, Cc1ccc(CNC(=O)[C@H](C)[C@H]2C[C@]2(C)[C@H](NC(=O)OCc2ccccc2)c2ccccc2)c(F)c1F 15.4%, CCCC[C@@H]1C[C@H]1C(NC(=O)c1cccnc1)c1ccc(-c2ccccc2)cc1 (stereo not given in full) -0.334%, CCCCCCN(C(=O)CCCCCN1C(=O)NC(c2ccc(-c3ccccc3)cc2)C(C(=O)OCc2ccccc2)=C1C)C(C)C(=O)NCCCC (stereo not given) -5.23%, COC(=O)[C@@]1(Cc2ccccc2)[C@H]2c3cc(C(=O)N(C)C)n(Cc4ccc(OC)c(OC)c4)c3C[C@H]2CN1C(=O)c1ccccc1 -19.9%, CC(C)(C)[Si](OCC[C@@H]1C[C@@]1(C)[C@@H](NP(=O)(c1ccccc1)c1ccccc1)c1ccccc1)(c1ccccc1)c1ccccc1 2.72%, C/C(=C\[C@@H](NP(=O)(c1ccccc1)c1ccccc1)c1ccccc1)CO[Si](c1ccccc1)(c1ccccc1)C(C)(C)C -3.29%, C[C@@H]1C=C[C@](Cc2ccccc2)(C(=O)NCCCNc2ncc(C(F)(F)F)cc2Cl)N1C(=O)c1ccccc1 0.907%, COC(=O)[C@@]1(Cc2ccc(OC)cc2)[C@H]2c3cc(C(=O)N4CCCC4)n(Cc4ccc(S(C)(=O)=O)cc4)c3C[C@H]2CN1C(=O)c1ccccc1 -12.8%, COC(=O)N1[C@H](C)C=C[C@]1(Cc1ccccc1)C(=O)NCc1ccccn1 -0.534%, CCCC[C@@H]1C[C@H]1[C@@H](NP(=O)(c1ccccc1)c1ccccc1)c1ccccc1OC 1.1%, COC(=O)[C@@]1(Cc2ccc(OC)cc2)[C@H]2c3cc(C(=O)N(C)C)n(CCSCCO)c3C[C@H]2CN1C(=O)c1ccccc1 -11.5%, CC(=O)N1CC=CC1(CC(C)C)C(=O)NCC1CC1 (stereo not given) -5.42%, CN1[C@H](Cc2ccccc2)C=C[C@]1(C)C(=O)NCC1CC1 -18.5%, COC(=O)CNC(=O)[C@@]1(C)C=C[C@@H](Cc2ccccc2)N1C(=O)OC 5.61%, C[C@@H]1C=C[C@](Cc2ccccc2)(C(=O)O)N1C(=O)c1ccccc1 1.37%, CNC(=O)C1(C)C=CCN1C(=O)c1ccccc1 (stereo not given) 0.879%, CCCCCCN(C(=O)CCCCCN1C(=O)NC(c2ccc(Cl)cc2)C(C(=O)OCc2ccccc2)=C1C)C(C(=O)NCCCC)c1ccc(OCC(=O)OC)c(C(=O)OC)c1 (stereo not given) -5.66%, CCCCNC(=O)C(c1ccc(OCC(=O)OC)c(C(=O)OC)c1)N(Cc1ccccn1)C(=O)CCCCCN1C(=O)NC(c2ccc(-c3ccccc3)cc2)C(C(=O)OCc2ccccc2)=C1C (stereo not given) -13.4%, O=C(N[C@@H](c1ccccc1)[C@@H]1C[C@H]1C(=O)NCc1ccccc1)OCc1ccccc1 -4.66%, COC(=O)c1ccc(C(NC(=O)OCc2ccccc2)/C(F)=C/[C@@H](C)C(=O)NCc2ccc(OC)c(OC)c2)cc1 (stereo not given in full) 2.51%, CC(C)=C1C(=O)C(c2ccccc2)=C2CN3C(=O)N(CCc4ccccc4)C(=O)[C@]3(Cc3ccc(C(F)(F)F)cc3)[C@H]21 -0.992%, CCCCCCN(C(=O)CCCCCN1C(=O)NC(c2ccc(-c3ccccc3)cc2)C(C(=O)OCc2ccccc2)=C1C)C(C(=O)NCCCC)c1ccc(OCC(=O)OC)cc1 (stereo not given) -5.39%, COC(=O)[C@@]1(Cc2ccc(OC)cc2)[C@H]2c3cc(C(=O)N(C)C)n(Cc4cccc5ccccc45)c3C[C@H]2CN1C(=O)c1ccccc1 -26.8%, CC1=C(C(=O)OCc2ccccc2)C(C2CCCCC2)NC(=O)N1CCCCCC(=O)O (stereo not given) 27.3%, CC(=O)N1[C@H](C)C=C[C@]1(Cc1ccccc1)C(=O)NCc1ccccn1 -1.34%, COC(=O)c1ccc(C(NC(=O)OCc2ccccc2)/C(=C/[C@@H](C)C(=O)NCc2nc3ccccc3n2C)c2cccnc2)cc1 (stereo not given in full) -29.1%

outcome, inactive:
COC(=O)c1ccc(C(NC(=O)OCc2ccccc2)/C(C)=C/[C@@H](C)C(=O)NCCN2CCOCC2)cc1 (stereo not given in full)
